# Where a name gives a salt, the structure may show the parent alone.
# How the values were obtained:
# Details in all cases: incubation time: 27 h, anaerobic, 37 °C;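 for the amine columns active = adjusted P below 0.05 in both replicates with a change the same way and a mean fold change under 0.8 or over 1.25; inactive = the rest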
# [1] = test system: Clostridium sporogenes DSM 1664; experiment: growth (OD595) fold change vs plate DMSO controls (fold change (ratio)); higher = more growth
# Outline: (§1)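 Growth is the fold change relative to the median of plate DMSO controls. Readings came from anaerobic mGAM cultures in 96-well plates grown for 27 h at 37 °C and read at 595 nm. They were blank-subtracted, corrected for compound background with 20 µM compound solutions in water, and converted to OD with a calibration factor of 5. Values are means of 2 biological replicates, and fold changes above 1.5 were set to NA.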
# Escherichia coli IAI1 [2] = experiment: as above
# Outline: as §1
# [3] = test system: Klebsiella aerogenes DSM 30053; experiment: as above
# Outline: as §1
# [4] = test system: Ruminococcus gnavus DSM 108212; experiment: as above
# Outline: as §1
# [5] = test system: Klebsiella aerogenes DSM 30053; experiment: fold change of Histamine concentration vs plate DMSO controls (fold change (ratio)); higher = more amine produced, active = hit call of the paper (significant change in both replicates, either direction)
# Outline: (§2)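 Anaerobic mGAM cultures of four gut bacterial strains were grown at 37 °C for 27 h in 80 µL wells, starting at OD 0.1 before 1:1 dilution. Compounds were at 20 µM final (sweeteners 50 µM). Whole cultures were extracted with cold acetonitrile/methanol containing 0.1% formic acid and centrifuged. Amines were quantified by LC–triple-quadrupole MS (dynamic MRM) against external calibration curves and drift-corrected within batch. Each value is the fold change versus plate DMSO controls, averaged over 2 biological replicates.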
# [6] = test system: Clostridium sporogenes DSM 1664; experiment: fold change of Tryptamine concentration vs plate DMSO controls (fold change (ratio)); higher = more amine produced, active = hit call of the paper (significant change in both replicates, either direction)
# Outline: as §2
# [7] = test system: Ruminococcus gnavus DSM 108212; experiment: as above
# Outline: as §2
# Escherichia coli IAI1 [8] = experiment: fold change of Putrescine concentration vs plate DMSO controls (fold change (ratio)); higher = more amine produced, active = hit call of the paper (significant change in both replicates, either direction)
# Outline: as §2
# [9] = test system: Klebsiella aerogenes DSM 30053; experiment: as above
# Outline: as §2
# Escherichia coli IAI1 [10] = experiment: fold change of Cadaverine concentration vs plate DMSO controls (fold change (ratio)); higher = more amine produced, active = hit call of the paper (significant change in both replicates, either direction)
# Outline: as §2
# [11] = test system: Klebsiella aerogenes DSM 30053; experiment: as above
# Outline: as §2
# [12] = test system: Ruminococcus gnavus DSM 108212; experiment: fold change of 2-Phenylethylamine concentration vs plate DMSO controls (fold change (ratio)); higher = more amine produced, active = hit call of the paper (significant change in both replicates, either direction)
# Outline: as §2
Compound,growth [1],growth (Escherichia coli IAI1 [2]),growth [3],growth [4],fold change of Histamine concentration [5],fold change of Tryptamine concentration [6],fold change of Tryptamine concentration [7],fold change of Putrescine concentration (Escherichia coli IAI1 [8]),fold change of Putrescine concentration [9],fold change of Cadaverine concentration (Escherichia coli IAI1 [10]),fold change of Cadaverine concentration [11],fold change of 2-Phenylethylamine concentration [12]
Cc1cccc(Nc2ccccc2C(=O)O)c1C [Mefenamic acid] (20 µM),1.08,0.988,0.961,1.03,1.05 (inactive),0.983 (inactive),1.01 (inactive),1.01 (inactive),0.998 (inactive),0.976 (inactive),0.995 (inactive),0.982 (inactive)
CC(C)(CO)[C@@H](O)C(=O)NCCCC(=O)O [Hopantenate calcium] (20 µM),1.07,0.997,0.983,1.05,1.03 (inactive),1.02 (inactive),1.04 (inactive),1.01 (inactive),0.995 (inactive),1.03 (inactive),0.988 (inactive),1.03 (inactive)
COc1ccccc1N1CCN(CCCNc2cc(=O)n(C)c(=O)n2C)CC1 [Urapidil hydrochloride] (20 µM),0.984,0.934,1,0.999,0.993 (inactive),1.04 (inactive),0.977 (inactive),0.978 (inactive),1.01 (inactive),1.03 (inactive),1 (inactive),0.971 (inactive)
COc1ccc(-c2cc(=O)c3c(O)cc(O[C@@H]4O[C@H](CO[C@@H]5O[C@@H](C)[C@H](O)[C@@H](O)[C@H]5O)[C@@H](O)[C@H](O)[C@H]4O)cc3o2)cc1O [Diosmin] (20 µM),1.12,0.976,1.01,1.1,0.924 (inactive),0.985 (inactive),0.97 (inactive),0.961 (inactive),0.992 (inactive),0.971 (inactive),1.02 (inactive),1 (inactive)
Cn1c(=O)c2[nH]cnc2n(C)c1=O [Aminophylline] (20 µM),0.81,0.991,0.955,0.972,0.965 (inactive),1.06 (inactive),0.972 (inactive),1.17 (inactive),1.02 (inactive),1.01 (inactive),1 (inactive),0.939 (inactive)
OCC1(O)OC[C@@H](O)[C@@H](O)[C@H]1O (some centres not stated) [Psicose] (50 µM),1.08,1.01,1.03,1.03,1.03 (inactive),0.991 (inactive),0.992 (inactive),1.04 (inactive),1.04 (inactive),0.967 (inactive),1.01 (inactive),0.942 (inactive)
